Like-named read-outs stand apart in the source and are kept apart here.
What was measured:
Settings in all cases: read-out: apparent Kd, n = 1
[1] = test system: MAP2K1
[2] = test system: MAP3K5
[3] = test system: MAPK10
[4] = compound concentrations:100 nM and 1000 nM (sheet 'Lestaurtinib' of Supplementary Table 1),run:Lestaurtinib_02765_R3,Plate:MR026
[5] = compound concentrations:100 nM and 1000 nM (sheet 'Lestaurtinib' of Supplementary Table 1),run:Lestaurtinib_02766_R3,Plate:MR027
[6] = compound concentrations:100 nM and 1000 nM (sheet 'Lestaurtinib' of Supplementary Table 1),run:Lestaurtinib_02768_R3,Plate:MR028
[7] = compound concentrations:100 nM and 1000 nM (sheet 'Lestaurtinib' of Supplementary Table 1),run:Lestaurtinib_02795_R2,Plate:MR022
[8] = compound concentrations:100 nM and 1000 nM (sheet 'Lestaurtinib' of Supplementary Table 1),run:Lestaurtinib_03172_R3,Plate:MR031
[9] = compound concentrations:100 nM and 1000 nM (sheet 'Lestaurtinib' of Supplementary Table 1),run:Lestaurtinib_03260_R1,Plate:MR033
[10] = compound concentrations:100 nM and 1000 nM (sheet 'Lestaurtinib' of Supplementary Table 1),run:Lestaurtinib_03260_R3,Plate:MR033
[11] = compound concentrations:100 nM and 1000 nM (sheet 'Lestaurtinib' of Supplementary Table 1),run:Lestaurtinib_02367_R1,Plate:MR003
[12] = compound concentrations:100 nM and 1000 nM (sheet 'Lestaurtinib' of Supplementary Table 1),run:Lestaurtinib_02407_R1,Plate:MR005
[13] = compound concentrations:100 nM and 1000 nM (sheet 'Lestaurtinib' of Supplementary Table 1),run:Lestaurtinib_02407_R2,Plate:MR005
[14] = compound concentrations:100 nM and 1000 nM (sheet 'Lestaurtinib' of Supplementary Table 1),run:Lestaurtinib_02422_R2,Plate:MR006
[15] = compound concentrations:100 nM and 1000 nM (sheet 'Lestaurtinib' of Supplementary Table 1),run:Lestaurtinib_02437_R1,Plate:MR007
[16] = compound concentrations:100 nM and 1000 nM (sheet 'Lestaurtinib' of Supplementary Table 1),run:Lestaurtinib_02437_R2,Plate:MR007
[17] = compound concentrations:100 nM and 1000 nM (sheet 'Lestaurtinib' of Supplementary Table 1),run:Lestaurtinib_02473_R1,Plate:MR010
[18] = compound concentrations:100 nM and 1000 nM (sheet 'Lestaurtinib' of Supplementary Table 1),run:Lestaurtinib_02473_R2,Plate:MR010
[19] = compound concentrations:100 nM and 1000 nM (sheet 'Lestaurtinib' of Supplementary Table 1),run:Lestaurtinib_02473_R3,Plate:MR010
[20] = compound concentrations:100 nM and 1000 nM (sheet 'Lestaurtinib' of Supplementary Table 1),run:Lestaurtinib_02482_R1,Plate:MR011
[21] = compound concentrations:100 nM and 1000 nM (sheet 'Lestaurtinib' of Supplementary Table 1),run:Lestaurtinib_02482_R2,Plate:MR011
[22] = compound concentrations:100 nM and 1000 nM (sheet 'Lestaurtinib' of Supplementary Table 1),run:Lestaurtinib_02487_R1,Plate:MR012
[23] = compound concentrations:100 nM and 1000 nM (sheet 'Lestaurtinib' of Supplementary Table 1),run:Lestaurtinib_02566_R1,Plate:MR014

Lestaurtinib
potency estimated from few doses ([1]; compound concentrations:100 nM and 1000 nM (sheet 'Lestaurtinib' of Supplementary Table 1),run:Lestaurtinib_02741_R3,Plate:MR023): 1320 nM
potency estimated from few doses ([1]; compound concentrations:100 nM and 1000 nM (sheet 'Lestaurtinib' of Supplementary Table 1),run:Lestaurtinib_02748_R1,Plate:MR024): 1440 nM
potency estimated from few doses ([1]; compound concentrations:100 nM and 1000 nM (sheet 'Lestaurtinib' of Supplementary Table 1),run:Lestaurtinib_02748_R3,Plate:MR024): 1400 nM
potency estimated from few doses ([1]; compound concentrations:100 nM and 1000 nM (sheet 'Lestaurtinib' of Supplementary Table 1),run:Lestaurtinib_02752_R2,Plate:MR025): 1510 nM
potency estimated from few doses ([1]; compound concentrations:100 nM and 1000 nM (sheet 'Lestaurtinib' of Supplementary Table 1),run:Lestaurtinib_02765_R2,Plate:MR026): 1620 nM
potency estimated from few doses [1, 4]: 1670 nM
potency estimated from few doses ([1]; compound concentrations:100 nM and 1000 nM (sheet 'Lestaurtinib' of Supplementary Table 1),run:Lestaurtinib_02766_R1,Plate:MR027): 964 nM
potency estimated from few doses [1, 5]: 1540 nM
potency estimated from few doses [1, 6]: 2210 nM
potency estimated from few doses [1, 7]: 771 nM
potency estimated from few doses ([1]; compound concentrations:100 nM and 1000 nM (sheet 'Lestaurtinib' of Supplementary Table 1),run:Lestaurtinib_02802_R1,Plate:MR029): 1900 nM
potency estimated from few doses ([1]; compound concentrations:100 nM and 1000 nM (sheet 'Lestaurtinib' of Supplementary Table 1),run:Lestaurtinib_02896_R1,Plate:MR030): 803 nM
potency estimated from few doses [1, 8]: 823 nM
potency estimated from few doses ([1]; compound concentrations:100 nM and 1000 nM (sheet 'Lestaurtinib' of Supplementary Table 1),run:Lestaurtinib_03252_R1,Plate:MR032): 1540 nM
potency estimated from few doses [1, 9]: 1210 nM
potency estimated from few doses [1, 10]: 2310 nM
potency estimated from few doses ([2]; compound concentrations:100 nM and 1000 nM (sheet 'Lestaurtinib' of Supplementary Table 1),run:Lestaurtinib_02364_R1,Plate:MR002): 938 nM
potency estimated from few doses [2, 11]: 1240 nM
potency estimated from few doses ([2]; compound concentrations:100 nM and 1000 nM (sheet 'Lestaurtinib' of Supplementary Table 1),run:Lestaurtinib_02381_R1,Plate:MR004): 987 nM
potency estimated from few doses ([2]; compound concentrations:100 nM and 1000 nM (sheet 'Lestaurtinib' of Supplementary Table 1),run:Lestaurtinib_02381_R2,Plate:MR004): 926 nM
potency estimated from few doses ([2]; compound concentrations:100 nM and 1000 nM (sheet 'Lestaurtinib' of Supplementary Table 1),run:Lestaurtinib_02381_R3,Plate:MR004): 826 nM
potency estimated from few doses [2, 12]: 1600 nM
potency estimated from few doses [2, 13]: 1350 nM
potency estimated from few doses [2, 14]: 1150 nM
potency estimated from few doses [2, 15]: 1460 nM
potency estimated from few doses [2, 16]: 983 nM
potency estimated from few doses ([2]; compound concentrations:100 nM and 1000 nM (sheet 'Lestaurtinib' of Supplementary Table 1),run:Lestaurtinib_02438_R2,Plate:MR008): 1370 nM
potency estimated from few doses ([2]; compound concentrations:100 nM and 1000 nM (sheet 'Lestaurtinib' of Supplementary Table 1),run:Lestaurtinib_02438_R3,Plate:MR008): 1530 nM
potency estimated from few doses ([2]; compound concentrations:100 nM and 1000 nM (sheet 'Lestaurtinib' of Supplementary Table 1),run:Lestaurtinib_02443_R1,Plate:MR009): 1310 nM
potency estimated from few doses ([2]; compound concentrations:100 nM and 1000 nM (sheet 'Lestaurtinib' of Supplementary Table 1),run:Lestaurtinib_02443_R2,Plate:MR009): 1410 nM
potency estimated from few doses [2, 17]: 969 nM
potency estimated from few doses [2, 18]: 1430 nM
potency estimated from few doses [2, 19]: 858 nM
potency estimated from few doses [2, 20]: 1460 nM
potency estimated from few doses [2, 21]: 1890 nM
potency estimated from few doses [2, 22]: 1210 nM
potency estimated from few doses [2, 23]: 946 nM
potency estimated from few doses ([2]; compound concentrations:100 nM and 1000 nM (sheet 'Lestaurtinib' of Supplementary Table 1),run:Lestaurtinib_02572_R3,Plate:MR015): 1620 nM
potency estimated from few doses ([2]; compound concentrations:100 nM and 1000 nM (sheet 'Lestaurtinib' of Supplementary Table 1),run:Lestaurtinib_02577_R1,Plate:MR016): 1360 nM
potency estimated from few doses ([2]; compound concentrations:100 nM and 1000 nM (sheet 'Lestaurtinib' of Supplementary Table 1),run:Lestaurtinib_02584_R2,Plate:MR017): 1300 nM
potency estimated from few doses ([2]; compound concentrations:100 nM and 1000 nM (sheet 'Lestaurtinib' of Supplementary Table 1),run:Lestaurtinib_02584_R3,Plate:MR017): 1360 nM
potency estimated from few doses ([2]; compound concentrations:100 nM and 1000 nM (sheet 'Lestaurtinib' of Supplementary Table 1),run:Lestaurtinib_02601_R1,Plate:MR018): 1700 nM
potency estimated from few doses ([2]; compound concentrations:100 nM and 1000 nM (sheet 'Lestaurtinib' of Supplementary Table 1),run:Lestaurtinib_02601_R2,Plate:MR018): 1460 nM
potency estimated from few doses ([2]; compound concentrations:100 nM and 1000 nM (sheet 'Lestaurtinib' of Supplementary Table 1),run:Lestaurtinib_02606_R1,Plate:MR019): 1440 nM
potency estimated from few doses ([2]; compound concentrations:100 nM and 1000 nM (sheet 'Lestaurtinib' of Supplementary Table 1),run:Lestaurtinib_02606_R3,Plate:MR019): 1350 nM
potency estimated from few doses ([2]; compound concentrations:100 nM and 1000 nM (sheet 'Lestaurtinib' of Supplementary Table 1),run:Lestaurtinib_02624_R1,Plate:MR020): 1440 nM
potency estimated from few doses ([2]; compound concentrations:100 nM and 1000 nM (sheet 'Lestaurtinib' of Supplementary Table 1),run:Lestaurtinib_02624_R2,Plate:MR020): 998 nM
potency estimated from few doses ([2]; compound concentrations:100 nM and 1000 nM (sheet 'Lestaurtinib' of Supplementary Table 1),run:Lestaurtinib_02724_R1,Plate:MR021): 998 nM
potency estimated from few doses ([2]; compound concentrations:100 nM and 1000 nM (sheet 'Lestaurtinib' of Supplementary Table 1),run:Lestaurtinib_02741_R1,Plate:MR023): 916 nM
potency estimated from few doses ([2]; compound concentrations:100 nM and 1000 nM (sheet 'Lestaurtinib' of Supplementary Table 1),run:Lestaurtinib_02765_R1,Plate:MR026): 1490 nM
potency estimated from few doses [2, 4]: 1830 nM
potency estimated from few doses ([2]; compound concentrations:100 nM and 1000 nM (sheet 'Lestaurtinib' of Supplementary Table 1),run:Lestaurtinib_02766_R2,Plate:MR027): 1150 nM
potency estimated from few doses [2, 5]: 942 nM
potency estimated from few doses ([2]; compound concentrations:100 nM and 1000 nM (sheet 'Lestaurtinib' of Supplementary Table 1),run:Lestaurtinib_02768_R1,Plate:MR028): 1150 nM
potency estimated from few doses [2, 6]: 923 nM
potency estimated from few doses [2, 7]: 1340 nM
potency estimated from few doses ([2]; compound concentrations:100 nM and 1000 nM (sheet 'Lestaurtinib' of Supplementary Table 1),run:Lestaurtinib_02802_R3,Plate:MR029): 687 nM
potency estimated from few doses ([2]; compound concentrations:100 nM and 1000 nM (sheet 'Lestaurtinib' of Supplementary Table 1),run:Lestaurtinib_03172_R1,Plate:MR031): 1310 nM
potency estimated from few doses [2, 8]: 1570 nM
potency estimated from few doses [2, 9]: 1750 nM
potency estimated from few doses ([2]; compound concentrations:100 nM and 1000 nM (sheet 'Lestaurtinib' of Supplementary Table 1),run:Lestaurtinib_03260_R2,Plate:MR033): 1460 nM
potency estimated from few doses [2, 10]: 1580 nM
potency estimated from few doses ([3]; compound concentrations:100 nM and 1000 nM (sheet 'Lestaurtinib' of Supplementary Table 1),run:Lestaurtinib_02339_R2,Plate:MR001): 617 nM
potency estimated from few doses ([3]; compound concentrations:100 nM and 1000 nM (sheet 'Lestaurtinib' of Supplementary Table 1),run:Lestaurtinib_02339_R3,Plate:MR001): 1150 nM
potency estimated from few doses ([3]; compound concentrations:100 nM and 1000 nM (sheet 'Lestaurtinib' of Supplementary Table 1),run:Lestaurtinib_02364_R2,Plate:MR002): 618 nM
potency estimated from few doses ([3]; compound concentrations:100 nM and 1000 nM (sheet 'Lestaurtinib' of Supplementary Table 1),run:Lestaurtinib_02364_R3,Plate:MR002): 801 nM
potency estimated from few doses [3, 11]: 1620 nM
potency estimated from few doses ([3]; compound concentrations:100 nM and 1000 nM (sheet 'Lestaurtinib' of Supplementary Table 1),run:Lestaurtinib_02367_R3,Plate:MR003): 623 nM
potency estimated from few doses [3, 12]: 932 nM
potency estimated from few doses [3, 13]: 763 nM
potency estimated from few doses ([3]; compound concentrations:100 nM and 1000 nM (sheet 'Lestaurtinib' of Supplementary Table 1),run:Lestaurtinib_02407_R3,Plate:MR005): 1460 nM
potency estimated from few doses ([3]; compound concentrations:100 nM and 1000 nM (sheet 'Lestaurtinib' of Supplementary Table 1),run:Lestaurtinib_02422_R1,Plate:MR006): 575 nM
potency estimated from few doses [3, 14]: 964 nM
potency estimated from few doses ([3]; compound concentrations:100 nM and 1000 nM (sheet 'Lestaurtinib' of Supplementary Table 1),run:Lestaurtinib_02422_R3,Plate:MR006): 609 nM
potency estimated from few doses [3, 15]: 865 nM
potency estimated from few doses [3, 16]: 838 nM
potency estimated from few doses ([3]; compound concentrations:100 nM and 1000 nM (sheet 'Lestaurtinib' of Supplementary Table 1),run:Lestaurtinib_02443_R3,Plate:MR009): 798 nM
potency estimated from few doses [3, 17]: 970 nM
potency estimated from few doses [3, 18]: 755 nM
potency estimated from few doses [3, 19]: 882 nM
potency estimated from few doses [3, 20]: 469 nM
potency estimated from few doses [3, 21]: 898 nM
potency estimated from few doses ([3]; compound concentrations:100 nM and 1000 nM (sheet 'Lestaurtinib' of Supplementary Table 1),run:Lestaurtinib_02482_R3,Plate:MR011): 612 nM
potency estimated from few doses [3, 22]: 798 nM
potency estimated from few doses ([3]; compound concentrations:100 nM and 1000 nM (sheet 'Lestaurtinib' of Supplementary Table 1),run:Lestaurtinib_02487_R2,Plate:MR012): 744 nM
potency estimated from few doses [3, 23]: 712 nM
